A selection: hits, their analogues and other compounds. The true share with any hit is near 9%.
HPGD block = qHTS Assay for Inhibitors of HPGD (15-Hydroxyprostaglandin Dehydrogenase); 15-hydroxyprostaglandin dehydrogenase [NAD(+)] (Homo sapiens), P15428; Potency, µM, for inactives: at the highest dose activity change, negative = inhibition, hits mostly inhibitors; 150,000 compounds, 4.3% hits; AID 894, 2007; purified HPGD, NADH fluorescence kinetic, PGE2 substrate; active means well fitted inhibition curve with a large enough effect, not every such curve was filed as active; inconclusive means small, poorly fitted or top-dose-only effect, or another doubt; inactive means no such curve, though single readings can be large or run the other way; further: on the % scale 0 is the no-effect control and ±100 the full control effect
Target sequence (P15428 whole entry, looked up): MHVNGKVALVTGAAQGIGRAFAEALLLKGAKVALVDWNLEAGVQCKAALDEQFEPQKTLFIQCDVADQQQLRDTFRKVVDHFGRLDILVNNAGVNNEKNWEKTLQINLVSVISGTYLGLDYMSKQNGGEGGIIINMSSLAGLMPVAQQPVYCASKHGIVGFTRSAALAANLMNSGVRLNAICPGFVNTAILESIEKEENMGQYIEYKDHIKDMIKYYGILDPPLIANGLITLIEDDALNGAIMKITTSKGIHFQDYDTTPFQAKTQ
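NADH formation kinetics: reaction with 30 uM PGE2 and 1 mM NAD+ (final), 20 nM enzyme, Tris-HCl pH 8 with Tween 20, after 15 min compound preincubation at room temperature. Fluorescence change, last versus first of five reads.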
Luc counter = Counterscreen for Luciferase (Kinase-Glo TM) Inhibition. Luciferin 4-monooxygenase (Photuris pensylvanica), Q27757. Kinase-Glo luciferase, ATP luminescence, 8 min. Potency, µM (top dose mostly 38.3 µM), for inactives: top-dose activity change, negative = inhibition, hits mostly inhibitors. 200,000 compounds, 0.28% hits. AID 1379, 2008; further: on the % scale 0 is the no-effect control and ±100 the full control effect; nearly all actives have a fitted effect of over 60% in size
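Recombinant Kinase-Glo luciferase, 10 uM ATP (linear range), luciferin; imidazole pH 7.2 / KCl / MgCl2 / Tween / BSA buffer; 8 min RT; luminescence.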
ALDH1A1 block = qHTS Assay for Inhibitors of Aldehyde Dehydrogenase 1 (ALDH1A1); Aldehyde dehydrogenase 1A1 (Homo sapiens), P00352; Purified ALDH1A1, NADH fluorescence, propionaldehyde substrate; Potency, µM (top dose mostly 75.3 µM), for inactives: at the highest dose activity, negative = inhibition, usual class: inhibitors; 220,000 compounds, 7.3% hits; AID 1030, 2008; active means well fitted inhibition curve with a large enough effect, not every such curve was filed as active; inconclusive means small, poorly fitted or top-dose-only effect, or another doubt; inactive means no such curve, though single readings can be large or run the other way;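 further: plate controls were no enzyme wells and a reference inhibitor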
Target sequence (P00352 whole entry, looked up): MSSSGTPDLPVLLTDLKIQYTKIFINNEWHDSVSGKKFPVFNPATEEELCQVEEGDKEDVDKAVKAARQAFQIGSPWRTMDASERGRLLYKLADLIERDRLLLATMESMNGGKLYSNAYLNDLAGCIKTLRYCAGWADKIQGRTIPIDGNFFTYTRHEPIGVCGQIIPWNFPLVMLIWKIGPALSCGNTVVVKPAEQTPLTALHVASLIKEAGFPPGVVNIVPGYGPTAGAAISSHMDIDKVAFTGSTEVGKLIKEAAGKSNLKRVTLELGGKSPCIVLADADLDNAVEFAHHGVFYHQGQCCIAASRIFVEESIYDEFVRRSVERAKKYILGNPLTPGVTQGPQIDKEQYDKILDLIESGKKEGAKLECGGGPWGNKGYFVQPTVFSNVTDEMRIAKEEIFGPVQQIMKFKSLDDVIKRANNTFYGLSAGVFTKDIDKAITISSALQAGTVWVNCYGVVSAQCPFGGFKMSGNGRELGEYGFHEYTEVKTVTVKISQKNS
HTT cytoprotect = qHTS Multiplex Assay to Identify Dual Action Probes in a Cell Model of Huntington: Cytoprotection (ATP). PC12 HTT-Q103 induced, cytoprotection, ATP luminescence, 40 h. Potency, µM (titrated, usually from 56.4 µM), inactives show cytoprotection (ATP increase), actives largely listed as activators. 230,000 compounds, 0.14% hits; further: % of control where 0% means no effect; nearly all actives have a fitted effect of over 45% in size
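Huntington model: PC12 line, ecdysone-inducible HTTQ103 exon1–GFP, tebufenozide 100 nM. Test articles in a dose series. Endpoint luminescence from cellular ATP.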
HTT aggregate = qHTS Multiplex Assay to Identify Dual Action Probes in a Cell Model of Huntington: Aggregate Formation (GFP); PC12 HttQ103-GFP aggregates, Acumen cytometry, 40 h; Potency, µM (titrated, usually from 46.1 µM), for the others: top-dose activity change, negative = inhibition, usual class: inhibitors; 220,000 compounds, 1.1% hits; further: on the % scale 0 is the no-effect control and ±100 the full control effect; nearly all actives have a fitted effect of over 60% in size
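Inducible Q103 Huntingtin exon 1–GFP PC12 line, 1500 cells/well in phenol red free DMEM with 5% equine and 5% calf serum. Tebufenozide 100 nM induced expression; compounds titrated; aggregates quantified by cytometry.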
LMNA splice mod = qHTS Assay for Modulators of Lamin A Splicing | HeLa LMNA splicing GFP/RFP minigene ratio, 48 h | Potency, µM (doses to about 46.1 µM), inactives show at the highest dose ratio change, negative = inhibition, actives largely listed as inhibitors | 200,000 compounds, 0.01% hits | AID 1487, 2009; active means well fitted inhibition curve with a large enough effect in the signal ratio, with a control signal flat, not every such curve was filed as active; inconclusive means small, poorly fitted or top-dose-only effect, or effect the other way, or a change in a side signal; the % refers to the signal ratio; further: on the % scale 0 is the no-effect control and ±100 the full control effect
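S3 HeLa stable clones carrying a lamin A-EGFP splicing minigene plus DsRed2 were seeded at 600 cells/well in Opti-MEM with 2% FBS, pin-dosed and incubated 48 h at 37°C. Acumen cytometry (488 nm) gave the GFP/RFP total-intensity ratio.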
* = called active by the depositor; ? = inconclusive; / = not tested or not shown; [ ] = dose if it differs, or a comment. Unless noted, the call rests on the fitted dose curve; in most records, active means well fitted curve in the direction sought with a large enough effect; inconclusive means small, poorly fitted or top-dose-only effect, or another doubt; inactive means no such curve, though single readings can be large; an effect the other way counts as inactive or inconclusive. Potency means the concentration at half of the fitted maximal effect.

SMILES	HPGD block	Luc counter	ALDH1A1 block	HTT cytoprotect	HTT aggregate	LMNA splice mod
NNc1ncnc2c1cnn2-c1ccccc1	-20%	-4%	18µM*	-35%	22µM*	?
CS(=O)(=O)N(CC(=O)NCCSc1ccccc1)c1ccc2c(c1)OCO2	-5%	-1%	?	-15%[0.074 µM]	-3%	5%
C/C(=N/NC(=O)CSc1nc2ccccc2n1C)c1ccncc1	/	2%	10µM*	-17%	4%	/
Cn1cc(C(=O)Nc2ccc(F)c(Cl)c2)cn1	-5%	-2%	13%	39%[10 µM]	-4%	-5%
CCCCCCCCCn1c2c(c(=N)c3c1CCC3)CCC2	7%	2%	-10%	-52%[10 µM]	1.3µM*	?
CC1CCN(CCCn2c(=S)[nH]c3ccccc3c2=O)CC1	-12%	-5%	3%	16%	-4%	9%
COC(=O)c1sccc1NC(=O)c1cc(-c2ccc(C)cc2)nc2ccccc12	-15%	-3%	5%	-4%	10%	10%
CCCCN(CC)C(=O)CN1C(=O)c2ccccc2C1=O	-1%	-3%	-7%	-8%	-24%	12%
CC1CCCCC1NC(=O)CCn1c(=O)oc2ccccc21 (configuration not stated)	0%	1%	-1%	18%[10 µM]	12%	-1%
CCN(CC)C(=O)c1sc2nc(-c3ccc(OC)cc3)cn2c1C	14µM*	-4%	-14%	-31%	3%	2%
Cc1ccc(-n2nnnc2SCC(=O)Nc2cccc(NC(=O)c3ccco3)c2)cc1C	/	/	?	-29%[10 µM]	10µM*	?
CCn1c(O)c(N=NC2=NC(=O)CS2)c2ccccc21	-20%	3%	11µM*	1%	8%	7%[0.0737 µM]
COc1ccc(S(=O)(=O)NCC(c2cccnc2)N2CCN(c3ccccc3OC)CC2)cc1C (configuration not stated)	-9%	-2%	?	-32%	-2%	-3%
CCCCCc1nc2sc3c(c2c(=O)n1NC(=O)c1ccc([N+](=O)[O-])cc1)CC(C)(C)OC3	-10%	2%	8.9µM*	2%[10 µM]	?	?
COc1ccc(C(=O)NC(=S)Nc2ccc3oc(=O)ccc3c2)cc1	-11%	-2%	-15%	-4%[10 µM]	-3%	-1%
CC1(C)CC(=O)C(N=Nc2c(Cl)cc(Cl)cc2Cl)=C(O)C1	-16%	-1%	2µM*	-13%[10 µM]	?	-8%
CC1CCCN(C(=O)CSc2nnc3n(C4CCCC4)c(=O)c4ccccc4n23)C1 (configuration not stated)	20µM*	-3%	7.9µM*	7%	12%	4%
Cc1ccc(N/C(N)=N/c2nc3c(c(=O)[nH]2)CCCC3)c(C)c1	-28%	-3%	-5%	13%	8%	4%
O=C1NC(c2ccccc2)=N/C1=C/c1ccco1	?	?	18µM*	-34%[10 µM]	3%	-3%
CCOc1ccc(S(=O)(=O)N/N=C(\C)C2CCCCC2)cc1	-8%	3%	1.8µM*	-4%[10 µM]	17%	-2%
COc1ccc2nc3sc(C(=O)NCc4cccs4)c(N)c3cc2c1	?	-8%	4µM*	-35%	3%	?
CCCc1nccn1S(=O)(=O)c1cc(Br)ccc1OC	/	/	/	/	/	-12%[46 µM]
COc1ccc(NC(=O)CSc2nnc(-c3cccs3)n2C)cc1OC	-13%	-1%	-4%	-11%[0.074 µM]	-2%	11%
NC(=O)c1c(NC(=O)CSc2nnc(-c3ccccc3)n2CC2CCCO2)sc2c1CCC2 (configuration not stated)	?	2%	28µM*	-6%[10 µM]	-11%	-6%
CC(C)c1ccc(S(=O)(=O)/N=C2/C=C(Sc3ncn[nH]3)C(=O)c3ccccc32)cc1	1.4µM*	-8%	1.8µM*	-98%[10 µM]	3.5µM*	?
SMILES	HPGD block	Luc counter	ALDH1A1 block	HTT cytoprotect	HTT aggregate	LMNA splice mod
COc1ccc(C)cc1-n1nnnc1SCC(=O)Nc1cccnc1Cl	-4%	-3%	?	23%[10 µM]	11%	?
Cc1cc(C)c2c(=O)c(C#N)coc2c1	/	/	10µM*	12%[10 µM]	5%[9.22 µM]	/
O=C(NCC12CC3CC(CC(C3)C1)C2)c1nn2cccnc2c1Cl	18µM*	-6%	16µM*	-16%	13%	6%
Cc1ccc(S(=O)(=O)ON2C(=O)c3ccccc3C2=O)c(C)c1	/	/	?	38%[10 µM]	7%	-11%
COC(=O)c1ccc(CN2CCN(Cc3ccc(C(=O)OC)o3)CC2)o1	-9%	-2%	22µM*	4%[10 µM]	16%	13%
O=C(CON=C1c2ccccc2-c2ccccc21)NC12CC3CC(CC(C3)C1)C2	?	-1%	?	-6%[10 µM]	11µM*	?
Cc1csc(NC(=O)Cc2coc3cc(C)c(C(C)C)cc23)n1	-8%	-4%	10%	-2%	-20%	?
O=C(Cn1c(S(=O)(=O)Cc2ccccc2)nc2ccccc21)N1CCCCC1	-18%	6%	25µM*	-8%	2%	-13%
CCOc1ccc2ncc(S(=O)(=O)c3ccc(C)cc3)c(N3CCC4(CC3)OCCO4)c2c1	/	/	3.2µM*	-6%[10 µM]	?	?
COc1cc(OC)cc(C(=O)NCc2n[nH]c(=S)n2-c2ccccc2OC)c1	?	2%	?	-9%[10 µM]	13%	-10%
O=C(O)COc1ccc(=O)n(-c2ccccc2)n1	5%	-3%	13%	5%	?	-6%
O=C(CSc1nnc(-c2c[nH]c3ccccc23)o1)c1ccc(-c2ccccc2)cc1	-29%	11%	25%	-15%[10 µM]	-3%	-7%
O=C(NC1CCCc2ccccc21)C1CCN(S(=O)(=O)N2CCCCCC2)CC1 (configuration not stated)	-6%	1%	4.5µM*	-28%[0.074 µM]	-21%	11%
COc1ccc(-c2cc(CNC(C)=O)on2)cc1	-12%	-2%	14%	-9%	-6%	5%
CC(C)(C)c1ccc(-c2nnc(SCCN3C(=O)c4ccccc4C3=O)o2)cc1	18µM*	1%	-15%	-65%	-11%	14%
CCCCN(CCCC)S(=O)(=O)c1ccc(C(=O)Nc2nnc(CSC)o2)cc1	-22%	0%	9%	-51%	?	?
CC1CCCC(C)N1C(=O)Cc1ccccc1 (configuration not stated)	20µM*	0%	?	-1%	2%	0%
CCOC(=O)c1sc(NC(=O)CSc2nccc(C)n2)c(C#N)c1C	-8%	-4%	-1%	0%	12%	2%
